The values that follow come from PubChem BioAssay (NCATS).

For test [1], the target named is Lysosomal acid glucosylceramidase (Homo sapiens) (UniProt P04062). The test can be described thus: Glucocerebrosidase-p2 (AID 348; in the data active = potency below about 10 µM; also: potency is read from the fitted curve at half-maximal effect). Particulars: purified GBA, blue fluorogenic substrate, 40 min. The gist of the method: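 Normal human glucocerebrosidase (0.2 nM) with blue fluorogenic substrate (80 uM final) in citrate/phosphate pH 5.9 with 10mM sodium taurocholate, 0.01% tween-20; 40 min RT, NaOH/glycine stop; fluorescence Ex 365/Em 440; AC50 from a titration from 0.6 nM upwards.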
Lysosomal acid glucosylceramidase (Homo sapiens), sequence (P04062 whole entry, looked up): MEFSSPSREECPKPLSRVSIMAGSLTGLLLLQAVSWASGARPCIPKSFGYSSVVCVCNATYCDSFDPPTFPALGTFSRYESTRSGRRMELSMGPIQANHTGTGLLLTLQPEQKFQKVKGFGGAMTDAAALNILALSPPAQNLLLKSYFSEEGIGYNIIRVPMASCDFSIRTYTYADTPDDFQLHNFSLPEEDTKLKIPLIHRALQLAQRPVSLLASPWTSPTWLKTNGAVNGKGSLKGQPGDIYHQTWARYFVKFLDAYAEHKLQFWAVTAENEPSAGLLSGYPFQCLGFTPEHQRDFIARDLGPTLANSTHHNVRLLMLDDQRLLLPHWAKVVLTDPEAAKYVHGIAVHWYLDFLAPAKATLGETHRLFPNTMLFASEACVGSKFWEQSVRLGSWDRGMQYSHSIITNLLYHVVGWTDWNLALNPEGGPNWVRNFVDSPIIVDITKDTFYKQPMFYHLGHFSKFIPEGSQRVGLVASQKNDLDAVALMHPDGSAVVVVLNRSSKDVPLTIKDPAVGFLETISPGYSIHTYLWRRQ

Test [2] is described as follows: AP1 Signaling Pathway (AID 357).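 Also: ME-180 reporter cells stimulated with EGF at its EC50 level; % is scaled to controls: 0 for no effect and ±100 for the full control effect.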 As to conditions: ME-180 AP-1-bla reporter, EGF-induced, beta-lactamase ratio, 5 h; at 7.69 µM (top of the series) unless noted. A digest of the protocol:
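Beta-lactamase reporter under AP-1 response element, ME-180 background. Stimulus: EC50 EGF. Compound exposure 5 h, 37 °C. Detection: CCF4, 2.5 h RT, 460/530 nm. Values: AC50 from titration.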

Test [3] addresses Cytochrome P450 1A2 (Homo sapiens) (UniProt P05177). Description: p450-cyp1a2 (AID 410; calls by dose curve; also: potency is read from the fitted curve at half-maximal effect). A digest of the protocol: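 Luminescent demethylation readout: Luciferin-ME (100uM, equal to Km) turned over by 20nM CYP1A2 for 60 min at room temperature after NADPH regeneration addition, following 10 min compound preincubation. Normalization used 57 uM furafylline as full inhibition.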
Test [4] in a line: NFAT Signaling Pathway (AID 444).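 Also: carbachol stimulus at about its EC50 of 1 µM final; % is scaled to controls: 0 for no effect and ±100 for the full control effect.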 As to conditions: Jurkat NFAT-bla M1, carbachol, beta-lactamase ratio, 5 h; at 7.69 µM (top of the series) unless noted. The gist of the method:
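Jurkat cells carrying an NFAT-driven β-lactamase reporter and co-transfected muscarinic M1 receptor were treated with compound plus carbachol (1 uM final, an EC50 level) for 5 h at 37 °C. CCF4 loading followed for 1 h at RT; 460/530 nm ratio gave %activity.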

Test [5] in a line: Stat Signaling Pathway (AID 446).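 Also: ME-180 cervical cancer cells given 40 pM IL-6 alongside compound; SIE-controlled beta-lactamase reporter measured as 460/530 nm FRET emission ratio; % is scaled to controls: 0 for no effect and ±100 for the full control effect.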 Particulars: ME-180 SIE beta-lactamase reporter, IL-6 stimulated, 5 h; at 7.69 µM (top of the series) unless noted. A digest of the protocol:
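Normalization used AC90 stimulation (300 pM IL-6) and AC90 inhibition (125 nM pan-JAK inhibitor at 40 pM IL-6). The underlying signal is SIE-driven beta-lactamase in ME-180 cells after 5 h IL-6 exposure with compound.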

In test [6] the target is Glucocorticoid receptor (Homo sapiens) (UniProt P04150). The test can be described thus: GR-GFP Redistribution (AID 450;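 active = compounds whose dose series gives a full or clear partial fitted curve of increased nuclear translocation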; also: potency is read from the fitted curve at half-maximal effect). As to conditions: U2OS GR-GFP nuclear translocation, laser cytometry, 2 h.
Glucocorticoid receptor (Homo sapiens), sequence (P04150 whole entry, looked up, the tested form may be a part): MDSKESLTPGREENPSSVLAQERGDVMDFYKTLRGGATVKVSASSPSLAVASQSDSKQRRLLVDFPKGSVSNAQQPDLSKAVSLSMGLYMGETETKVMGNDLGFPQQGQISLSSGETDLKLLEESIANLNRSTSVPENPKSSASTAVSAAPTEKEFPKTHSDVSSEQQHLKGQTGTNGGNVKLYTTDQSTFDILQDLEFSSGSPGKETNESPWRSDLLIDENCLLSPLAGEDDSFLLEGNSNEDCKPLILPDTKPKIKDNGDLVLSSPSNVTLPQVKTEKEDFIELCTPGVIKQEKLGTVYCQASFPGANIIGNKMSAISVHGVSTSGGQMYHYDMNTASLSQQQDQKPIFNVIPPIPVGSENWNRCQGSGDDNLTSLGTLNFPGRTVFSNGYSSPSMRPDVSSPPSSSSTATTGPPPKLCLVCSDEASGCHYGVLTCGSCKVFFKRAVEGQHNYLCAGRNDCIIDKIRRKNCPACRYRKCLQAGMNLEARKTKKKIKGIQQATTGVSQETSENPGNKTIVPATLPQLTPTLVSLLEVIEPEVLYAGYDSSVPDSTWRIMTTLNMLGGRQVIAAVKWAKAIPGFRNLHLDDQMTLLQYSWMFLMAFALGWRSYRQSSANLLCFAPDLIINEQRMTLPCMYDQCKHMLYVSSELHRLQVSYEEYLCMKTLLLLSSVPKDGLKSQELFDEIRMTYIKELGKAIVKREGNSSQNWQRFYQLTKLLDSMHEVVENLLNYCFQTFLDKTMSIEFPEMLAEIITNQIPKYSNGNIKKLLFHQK
The target is the same in test [7]. Description: GR-EFC Redistribution (AID 451; calls by dose curve; also: potency is read from the fitted curve at half-maximal effect). As to conditions: CHO-K1 GR-EFC translocation, beta-gal luminescence, 2 h. A digest of the protocol: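 CHO-K1 cells stably expressing nuclear-localized β-gal enzyme acceptor and GR fused C-terminally to the enzyme donor fragment; ligand-driven nuclear translocation restores β-gal by complementation. Compounds titrated up to 46 uM final, 2 h at 37 °C; luminescence read.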

For test [8], the target named is Mitogen-activated protein kinase 10 (Mus musculus) (UniProt Q61831). The test can be described thus: JNK3 AlphaScreen Assay (AID 530).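 Also: kinase came from lysate of stimulated human HepG2 cells; signal reports phosphorylation of biotinylated GST-cJun 1-79 at Ser73 with 10 µM ATP; % is scaled to controls: 0 for no effect and ±100 for the full control effect.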 The gist of the method: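 Phosphorylation of biotinylated GST-cJun(1-79) at Ser73 is measured by AlphaScreen proximity luminescence. Enzyme is JNK3 in HepG2 lysates activated with interleukin-1beta and tumor necrosis factor alpha; ATP is 10 uM final.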

In test [9] the target is 3',5'-cyclic-AMP phosphodiesterase 4B (Homo sapiens) (UniProt Q07343). The test can be described thus: qHTS Assay for Inhibitors of PDE-IV (AID 607; active = well fitted activation curve with a large enough effect in the main read-out, with a control signal flat, not every such curve was filed as active; also: % of control where 0% means no effect). The gist of the method: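 HEK293 ACTOne cells with CNG channel (1000/well), endogenous PDE4; membrane potential dye, compounds up to 22.9 uM final. Fluorescence Ex 535/Em 590; RO 20-1724 (100 uM final) as reference.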
3',5'-cyclic-AMP phosphodiesterase 4B (Homo sapiens), sequence (Q07343 whole entry, looked up): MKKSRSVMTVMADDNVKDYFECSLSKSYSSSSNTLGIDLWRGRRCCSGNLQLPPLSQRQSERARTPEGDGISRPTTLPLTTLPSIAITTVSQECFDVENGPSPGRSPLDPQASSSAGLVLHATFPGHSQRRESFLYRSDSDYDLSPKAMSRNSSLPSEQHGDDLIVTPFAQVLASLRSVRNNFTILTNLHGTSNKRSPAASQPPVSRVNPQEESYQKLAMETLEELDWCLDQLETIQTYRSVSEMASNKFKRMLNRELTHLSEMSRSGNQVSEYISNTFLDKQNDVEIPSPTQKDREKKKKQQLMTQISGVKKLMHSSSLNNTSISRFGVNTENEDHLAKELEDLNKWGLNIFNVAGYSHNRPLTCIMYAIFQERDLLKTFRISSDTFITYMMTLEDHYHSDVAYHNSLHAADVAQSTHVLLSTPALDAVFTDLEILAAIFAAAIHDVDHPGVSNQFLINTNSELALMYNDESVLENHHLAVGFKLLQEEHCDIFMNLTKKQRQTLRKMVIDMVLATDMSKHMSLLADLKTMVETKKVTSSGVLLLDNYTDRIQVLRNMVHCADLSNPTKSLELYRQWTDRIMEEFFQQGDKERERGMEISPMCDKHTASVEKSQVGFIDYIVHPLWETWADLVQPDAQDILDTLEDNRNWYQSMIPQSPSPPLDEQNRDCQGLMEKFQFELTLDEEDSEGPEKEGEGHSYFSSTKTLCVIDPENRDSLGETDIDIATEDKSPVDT
In test [10] the target is Cytochrome P450 3A4 (Homo sapiens) (UniProt P08684). Description: qHTS Assay for Activators of Cytochrome P450 3A4 (AID 885; active = well fitted curve in the direction sought with a large enough effect; an effect the other way counts as inactive or inconclusive; also: nearly all actives have a fitted effect of over 65% in size). A digest of the protocol: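 Human CYP3A4 dealkylates Luciferin-PPXE to luciferin, which luciferase detection converts to light. Substrate was at its KM (25uM), buffer 200mM KPO4, reaction 60 min at RT.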
Cytochrome P450 3A4 (Homo sapiens), sequence (P08684 whole entry, looked up): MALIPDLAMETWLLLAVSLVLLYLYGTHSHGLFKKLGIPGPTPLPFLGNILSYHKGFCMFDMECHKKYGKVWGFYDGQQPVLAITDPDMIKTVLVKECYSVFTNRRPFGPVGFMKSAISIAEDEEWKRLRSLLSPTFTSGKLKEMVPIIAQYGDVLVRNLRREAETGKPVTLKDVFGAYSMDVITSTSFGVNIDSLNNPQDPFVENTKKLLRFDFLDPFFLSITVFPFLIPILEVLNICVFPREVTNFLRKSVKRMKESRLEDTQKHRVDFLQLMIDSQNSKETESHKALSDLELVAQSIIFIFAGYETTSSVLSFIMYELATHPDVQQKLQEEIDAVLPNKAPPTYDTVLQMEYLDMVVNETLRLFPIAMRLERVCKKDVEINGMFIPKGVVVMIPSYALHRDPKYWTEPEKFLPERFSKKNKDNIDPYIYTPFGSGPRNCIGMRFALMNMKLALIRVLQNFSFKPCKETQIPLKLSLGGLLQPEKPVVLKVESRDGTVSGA
On the technique in general: In qHTS, concentration-response curves come from the screen itself.

Test [11] is described as follows: qHTS Assay for Lipid Storage Modulators (AID 1519; calls by dose curve). As to conditions: Drosophila S3 cells, BODIPY lipid droplet/cell ratio, laser cytometry, cells loaded with oleic acid; for activity change, negative = inhibition: at 57.5 µM (top of the series). The gist of the method:
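Cells seeded at 5,000 per well were treated with compounds over a concentration series and loaded with oleic acid (400 uM, as added). Lipid droplet fluorescence (488 nm excitation, 500-530 nm channel) was read by laser-scanning cytometry and normalized to 20 uM Triacsin C.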

The target of test [12] is Dual specificity protein kinase CLK4 (Homo sapiens) (UniProt Q9HAZ1). Description: qHTS Assay for Inhibitors of CDC-like Kinase 4 (Kinase-Glo Assay) (AID 1770; active = well fitted curve in the direction sought with a large enough effect; an effect the other way counts as inactive or inconclusive; also: % is scaled to controls: 0 for no effect and ±100 for the full control effect; nearly all actives have a fitted effect of over 65% in size). A digest of the protocol: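 Luminescent ATP-depletion read-out (Kinase-Glo) after 4.5 h room-temperature reaction of Clk4 (25 nM final) with RS peptide (100 uM) and ATP (1 uM), pH 7.5 Tris buffer with MgCl2 and DTT.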
Dual specificity protein kinase CLK4 (Homo sapiens), sequence (Q9HAZ1 whole entry, looked up): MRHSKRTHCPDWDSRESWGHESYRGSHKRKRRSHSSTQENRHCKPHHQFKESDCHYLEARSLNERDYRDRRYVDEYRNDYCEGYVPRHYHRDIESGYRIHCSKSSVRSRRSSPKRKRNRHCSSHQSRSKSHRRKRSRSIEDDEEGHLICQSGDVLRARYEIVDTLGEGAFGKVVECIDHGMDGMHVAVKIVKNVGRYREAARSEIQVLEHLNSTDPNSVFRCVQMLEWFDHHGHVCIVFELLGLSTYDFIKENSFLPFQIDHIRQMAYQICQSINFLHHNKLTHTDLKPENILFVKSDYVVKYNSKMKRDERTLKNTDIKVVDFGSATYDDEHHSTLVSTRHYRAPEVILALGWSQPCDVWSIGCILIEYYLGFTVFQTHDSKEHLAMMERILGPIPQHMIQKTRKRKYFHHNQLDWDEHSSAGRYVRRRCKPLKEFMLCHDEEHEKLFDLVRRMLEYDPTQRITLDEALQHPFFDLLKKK

For test [13] the target is unchanged. The test can be described thus: qHTS Assay for Inhibitors of CDC-like Kinase 4 (ADP-Glo Assay) (AID 1771; active = well fitted curve in the direction sought with a large enough effect; an effect the other way counts as inactive or inconclusive; also: nearly all actives have a fitted effect of over 70% in size; also: potency is read from the fitted curve at half-maximal effect). The gist of the method: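 ADP production was read by ADP-Glo luminescence after residual ATP depletion, following 1 h room-temperature reaction of 25 nM Clk4, 1 uM ATP and 100 uM RS peptide with MgCl2, EGTA, DTT and Triton X-100.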
Test [14] has the same target. Description: qHTS Assay for Inhibitors of CDC-like Kinase 4 (ADP-FP Assay) (AID 1795; active = well fitted curve in the direction sought with a large enough effect; an effect the other way counts as inactive or inconclusive;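 also: recombinant human CLK4 phosphorylating RS repeat peptide at 1 µM ATP; % is scaled to controls: 0 for no effect and ±100 for the full control effect; nearly all actives have a fitted effect of over 60% in size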). A digest of the protocol: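 Kinase activity was measured as ADP production using Transcreener orange tracer (4 nM) and ADP antibody (1 ug/mL) fluorescence polarization, with ADP calculated from a calibration curve. The 1 h reaction contained 6.25 nM Clk4, 1 uM ATP and 100 uM RS peptide at pH 7.5 with Mg2+.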

The target in test [15] is Ubiquitin carboxyl-terminal hydrolase 1 (Homo sapiens) (UniProt O94782). Description: Inhibitors of USP1/UAF1: Pilot qHTS (AID 504865; active = well fitted curve in the direction sought with a large enough effect; an effect the other way counts as inactive or inconclusive;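 also: rhodamine fluorescence freed from ubiquitin-rhodamine substrate followed over time; top concentration of the series differs between compounds; % is scaled to controls: 0 for no effect and ±100 for the full control effect; nearly all actives have a fitted effect of over 35% in size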). A digest of the protocol: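 Deubiquitinase activity followed as kinetic rhodamine fluorescence release from 150 nM Ub-Rho. 1 nM USP1/UAF1 with compound, after 15 min room-temperature preincubation, in HEPES pH 7.8 buffer containing TCEP, EDTA, BSA and Tween-20.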
Ubiquitin carboxyl-terminal hydrolase 1 (Homo sapiens), sequence (O94782 whole entry, looked up): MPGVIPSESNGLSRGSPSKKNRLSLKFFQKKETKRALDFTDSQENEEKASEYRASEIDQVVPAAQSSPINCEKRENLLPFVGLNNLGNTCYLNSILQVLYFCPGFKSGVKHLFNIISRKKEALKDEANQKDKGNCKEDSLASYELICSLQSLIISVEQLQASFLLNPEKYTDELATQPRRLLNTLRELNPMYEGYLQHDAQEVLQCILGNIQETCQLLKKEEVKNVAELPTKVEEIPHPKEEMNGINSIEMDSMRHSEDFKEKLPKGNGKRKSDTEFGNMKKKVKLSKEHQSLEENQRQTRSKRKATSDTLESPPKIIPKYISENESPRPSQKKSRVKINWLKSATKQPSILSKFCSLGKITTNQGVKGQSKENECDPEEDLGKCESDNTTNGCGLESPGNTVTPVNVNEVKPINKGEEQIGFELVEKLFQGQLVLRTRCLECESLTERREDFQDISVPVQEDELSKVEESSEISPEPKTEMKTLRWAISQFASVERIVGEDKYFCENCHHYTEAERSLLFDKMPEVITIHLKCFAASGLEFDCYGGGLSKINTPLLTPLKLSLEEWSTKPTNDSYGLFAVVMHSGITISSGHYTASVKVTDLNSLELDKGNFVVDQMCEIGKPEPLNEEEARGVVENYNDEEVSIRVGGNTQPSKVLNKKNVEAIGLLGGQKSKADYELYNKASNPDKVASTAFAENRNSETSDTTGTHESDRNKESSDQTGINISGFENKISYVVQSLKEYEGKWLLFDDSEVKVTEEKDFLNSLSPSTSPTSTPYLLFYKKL

Test [16] concerns the target Cytochrome P450 2C9 (Homo sapiens) (UniProt P11712). Description: qHTS Assay for Inhibitors and Substrates of Cytochrome P450 2C9 (AID 883; active = well fitted curve in the direction sought with a large enough effect; an effect the other way counts as inactive or inconclusive; also: % is scaled to controls: 0 for no effect and ±100 for the full control effect; nearly all actives have a fitted effect of over 60% in size). A digest of the protocol: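 CYP2C9 deoxyluciferin hydroxylation, 37C, 60 min with NADPH regeneration; 10nM enzyme, 100uM Luciferin-H (KM). Glo detection reagent stopped reaction; luminescence normalized to sulphaphenazole (57uM) full inhibition.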

In test [17] the target is Cytochrome P450 2C19 (Homo sapiens) (UniProt P33261). Description: qHTS Assay for Inhibitors and Substrates of Cytochrome P450 2C19 (AID 899; active = well fitted curve in the direction sought with a large enough effect; an effect the other way counts as inactive or inconclusive; also: % is scaled to controls: 0 for no effect and ±100 for the full control effect; nearly all actives have a fitted effect of over 60% in size). The gist of the method: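 In 50mM KPO4, the reaction held 5nM enzyme and KM-level (10uM) Luciferin-H EGE; it ran 60 min at 37C after NADPH regeneration and a 10 min compound preincubation. Luminescence values were scaled to 57uM ketoconazole as complete inhibition.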

Test [18] in a line: Primary qHTS for small molecule stabilizers of the endoplasmic reticulum resident proteome: Secreted ER Calcium Modulated Protein (SERCaMP) assay (AID 1508630; active = well fitted curve in the direction sought with a large enough effect; an effect the other way counts as inactive or inconclusive; also: % is scaled to controls: 0 for no effect and ±100 for the full control effect). The gist of the method: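 The SH-SY5Y reporter protocol was run at 3 concentrations up to 38.3 uM (primary) or 11 concentrations (follow-up): 16 h compound, 100 nM thapsigargin for 4 h, then extracellular luciferase luminescence.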

Test [19] is described as follows: qHTS Assay for Identification of Small Molecule Agonists for Hypoxia Response Element Signaling Pathway (AID 914; active = well fitted activation curve with a large enough effect in the signal ratio, with a control signal flat, not every such curve was filed as active; the % refers to the signal ratio; also: % of control where 0% means no effect). As to conditions: ME-180 (cervical carcinoma) HRE-bla reporter, beta-lactamase ratio, CoCl2, 17 h; activation: stronger effect = higher value. The gist of the method:
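Read-out: CCF4 FRET ratio of 460nm to 530nm emission (excitation 405nm) after 2.5 hours at room temperature, taken from HRE-bla ME-180 cells that had been exposed to compound and EC50 CoCl2 for 17 hours.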

The mark [20] stands for this setting: measured here: cell count channel max response.
The mark [21] stands for this setting: measured here: lipid channel max response.

Inconclusive results are not listed. The source made the active and inactive calls. Unless noted, calls follow the shape of the dose curve; as a rule, active = well fitted curve in either direction with a large enough effect (not every such curve was filed as active); inconclusive = small, poorly fitted or top-dose-only effect, or another doubt; inactive = flat fitted curve, though single readings scatter. Bounds are passed on as bounds.

Cytochrome P450 1A2 (Homo sapiens), sequence (P05177 whole entry, looked up): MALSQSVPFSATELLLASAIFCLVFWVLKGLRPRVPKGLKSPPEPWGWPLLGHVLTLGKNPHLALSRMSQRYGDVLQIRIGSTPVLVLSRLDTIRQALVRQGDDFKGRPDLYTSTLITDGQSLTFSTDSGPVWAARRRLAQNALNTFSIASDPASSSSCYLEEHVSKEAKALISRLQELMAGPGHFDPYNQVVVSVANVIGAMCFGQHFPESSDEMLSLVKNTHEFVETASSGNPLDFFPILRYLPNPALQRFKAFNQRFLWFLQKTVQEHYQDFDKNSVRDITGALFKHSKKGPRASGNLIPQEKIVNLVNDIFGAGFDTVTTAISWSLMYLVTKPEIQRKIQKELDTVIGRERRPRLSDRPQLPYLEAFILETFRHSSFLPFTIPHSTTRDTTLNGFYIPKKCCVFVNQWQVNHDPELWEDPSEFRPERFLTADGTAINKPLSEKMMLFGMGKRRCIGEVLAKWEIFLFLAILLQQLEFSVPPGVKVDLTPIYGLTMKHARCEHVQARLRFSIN
Cytochrome P450 2C9 (Homo sapiens), sequence (P11712 whole entry, looked up): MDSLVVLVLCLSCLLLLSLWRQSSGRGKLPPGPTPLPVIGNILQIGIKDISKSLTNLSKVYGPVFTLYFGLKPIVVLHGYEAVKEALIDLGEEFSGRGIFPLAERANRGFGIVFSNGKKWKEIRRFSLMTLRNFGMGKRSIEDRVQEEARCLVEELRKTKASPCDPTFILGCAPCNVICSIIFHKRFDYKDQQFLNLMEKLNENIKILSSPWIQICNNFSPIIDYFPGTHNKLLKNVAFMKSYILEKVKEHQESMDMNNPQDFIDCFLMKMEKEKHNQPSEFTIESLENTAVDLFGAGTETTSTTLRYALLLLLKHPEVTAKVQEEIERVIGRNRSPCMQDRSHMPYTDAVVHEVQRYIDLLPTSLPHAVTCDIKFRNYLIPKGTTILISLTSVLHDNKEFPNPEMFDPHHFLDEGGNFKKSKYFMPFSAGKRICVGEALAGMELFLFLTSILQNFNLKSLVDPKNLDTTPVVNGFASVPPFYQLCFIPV

For the compound `NCCn1c(=O)c(CCc2ccccc2)nc2cncnc21`, the Potency in test [1] is > 11.4 µM (inactive); in test [3], 12.6 µM (active); in test [6], > 9.22 µM (inactive); in test [7], > 46 µM (inactive). The activity change, negative = inhibition was -1.99% (inactive) in test [2], -4.68% (inactive) in test [4] and 4.81% (inactive) in test [11]. The activity, negative = inhibition in test [5] was -4.77% (inactive). Also, the result in test [8] was inactive. The Potency entry in test [9], in test [10], in [12], in test [13], in test [14] and in test [15] was “inactive” throughout. In addition, the max response in test [11] (setting [20]) was determined as 26.7%; in test [11] (setting [21]), 29.9%.

For `CS(=O)(=O)N1CCC2(CCN(c3cccc(-c4ccccc4)c3)CC2)CC1`, the activity change, negative = inhibition in test [2] was -1.25% (inactive); in test [4], 10.1% (inactive); in test [11], -1.6% (inactive). Moreover, the Potency result in test [3], in test [9], in test [16], in [17] and in test [18] was “inactive” throughout. Moreover, the activity, negative = inhibition in test [5] is -21% (inactive). Also, in [7], the Potency is > 46 µM (inactive). Also, in [8], the compound was called inactive. Also, the max response in [11] (setting [20]) is 19.1%; in test [11] (setting [21]) it was 18.7%.

Turning to `c1csc(CNc2cc(-c3ccoc3)ncn2)c1`, the Potency was > 11.4 µM (inactive) in test [1]; 2 µM (active) in test [3]; > 46 µM (inactive) in [6]; > 46 µM (inactive) in [7]; 35.5 µM (active) in test [13]. In addition, the activity change, negative = inhibition in test [2] is -0.901% (inactive); in test [4], -2.52% (inactive); in test [11], 5.83% (inactive). Also, the activity, negative = inhibition in test [5] was 3.9% (inactive). Besides, the result in test [8] was inactive. For the same compound, the Potency result in [9], in test [10], in [14] and in test [15] was “inactive” in each case. Further, the max response in test [11] (setting [20]) worked out at 26.5%; in [11] (setting [21]), 29.6%.

As to `COc1ccc(C(=O)N2CCC3(CCN(C)CC3)CC2)cc1`, the results for the Potency in test [1] and in [7] were > 11.4 µM (inactive) and > 46 µM (inactive), respectively. The values for the activity change, negative = inhibition in test [2], in test [4] and in test [11] were -25.4% (inactive), -8.24% (inactive) and 3.67% (inactive), respectively. The Potency result in test [3] and in [9] was “inactive” throughout. The activity, negative = inhibition in test [5] is 2.9% (inactive). The compound was classed as inactive in [8]. The activation in test [19] was 5.39% (inactive). Besides, the figures for the max response in test [11] (setting [20]) and in test [11] (setting [21]) were 8.31% and 12.9%, respectively.

As to `O=C(Nc1ccccc1)N1CC2(CCN(C(=O)c3ccco3)CC2)C1`, the Potency in [1] is > 11.4 µM (inactive); in [7], > 46 µM (inactive). Further, the results for the activity change, negative = inhibition in test [2], in test [4] and in test [11] were -2% (inactive), 3.9% (inactive) and 5.54% (inactive), respectively. Besides, the Potency entry in [3] and in test [9] was “inactive” throughout. The activity, negative = inhibition in [5] is 4.13% (inactive). In addition, the compound was called inactive in test [8]. Also, the max response is 21.9% in [11] (setting [20]) and 27.1% in test [11] (setting [21]).

As for `COc1ccc(-c2nc3cnc(N4CCOCC4)nc3n(C[C@H]3CCCO3)c2=O)cc1`, the Potency in test [1] was > 11.4 µM (inactive); in [3] it was 5.01 µM (active); in test [6], > 9.22 µM (inactive); in [7] it was > 46 µM (inactive). Moreover, the values for the activity change, negative = inhibition in test [2], in test [4] and in test [11] were 8.17% (inactive), 15.8% (inactive) and 1.98% (inactive), respectively. Besides, the activity, negative = inhibition in test [5] is 9.41% (inactive). In addition, the compound was called inactive in test [8]. The Potency entry in [16], in [13], in test [14] and in test [15] was “inactive” each time. Also, the values for the max response in [11] (setting [20]) and in [11] (setting [21]) were 4.58% and 6.82%, respectively.

With `CS(=O)(=O)N1CCC[C@@]2(CCN(c3ccccn3)C2)C1`, the Potency was > 11.4 µM (inactive) in test [1] and > 46 µM (inactive) in test [7]. The values for the activity change, negative = inhibition in test [2], in test [4] and in test [11] were -9.92% (inactive), -19.3% (inactive) and 2.29% (inactive), respectively. For the same compound, the Potency result in [3], in [9] and in test [10] was “inactive” each time. In [5], the activity, negative = inhibition is -8.41% (inactive). Also, in test [8], the compound was called inactive. The max response in test [11] (setting [20]) is -1.27%; in test [11] (setting [21]), 2.21%.
